Test [1] in a line: optical density shifts of acrAB sulA E. coli – strain DRC41, OD650, 48 h, E. coli filamentation inducer project, primary screen (AID 1152).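 Note: E. coli MC1000 strain DRC41 lacking acrAB efflux pump and sulA.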 The conditions noted are these: higher = more signal, called active from +8 up or from −8 down.
A short description of test [2]: probe aLefty1 binding on compound microarray – biochemical, small-molecule microarray, 635/667 nm fluorescence, primary screen (AID 1153).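 Note: score merges spot fluorescence with signal-to-noise ratio from the scanned slide images.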 The conditions noted are these: higher = more signal.
Test [3] is described as follows: plasmodial surface anion channel blockers, osmotic lysis – cell-based, P. falciparum Indochina, OD700, 1 h, primary screen (AID 1154). The conditions noted are these: P. falciparum Indochina infected RBC osmotic lysis, higher = more signal, called active from +8 up or from −8 down.
A short description of test [4]: plasmodial surface anion channel blockers, osmotic lysis – cell-based, P. falciparum Indochina, OD700, 2 h, primary screen (AID 1155).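 Note: lysis reports solute entry through the parasite surface anion channel PSAC.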 The conditions noted are these: P. falciparum Indochina infected erythrocytes, higher = more signal, called active from +8 up or from −8 down.
The nature of test [5]: changes in parasitized red cell lysis, either direction – P. falciparum Indochina, OD700, 3 h, PSAC antagonist project, primary screen (AID 1156). The conditions noted are these: P. falciparum-infected erythrocytes, osmotic lysis, higher = more signal, called active from +8 up or from −8 down.
Test [6] in a line: plasmodial surface anion channel blockers, osmotic lysis – cell-based, P. falciparum Indochina, OD700, 18 h, primary screen (AID 1157). The conditions noted are these: P. falciparum Indochina infected erythrocytes, osmotic lysis OD700, 18 h; higher = more signal, called active from +8 up or from −8 down.
A short description of test [7]: S6 kinase pathway phospho-S6 level changes – cell-based, A549, cytoblot, luminescence, serum-stimulated, primary screen (AID 1158).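 Note: serum-stimulated A549 lung adenocarcinoma cells; signal is phosphorylated S6 detected by cytoblot immunostaining with HRP secondary.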 The conditions noted are these: 5 h, higher = more signal.
The target in test [8] is NADPH oxidase 2 (Homo sapiens) (UniProt P04839). Briefly: compounds shifting NOX2 Amplex Red fluorescence – cell-based, HEK293-NOX2, PMA-stimulated, NOX inhibitor project, primary screen (AID 1159). Note: test concentration not given here. The conditions noted are these: 45 min, higher = more signal, called active from +8 up or from −8 down.
Test [9] deals with NADPH oxidase 4 (Homo sapiens) (UniProt Q9NPH5). Briefly: compounds shifting NOX4 Amplex Red fluorescence – cell-based, HEK293-NOX4, tetracycline-induced, NOX inhibitor project, primary screen (AID 1160). The conditions noted are these: HEK293-NOX4, Amplex Red H2O2 fluorescence, 45 min; higher = more signal, called active from +8 up or from −8 down.
Test [10] has as its target NADPH oxidase 5 (Homo sapiens) (UniProt Q96PH1). Briefly: compounds shifting NOX5 Amplex Red fluorescence – cell-based, HEK293-NOX5, NOX inhibitor project, primary screen (AID 1161). The conditions noted are these: HEK293-NOX5, ionomycin, 45 min, higher = more signal.
Test [11] can be described thus: compound effects on lung adenocarcinoma cell viability – A549, calcein-AM fluorescence, 48 h, basal, profiling panel (AID 1162). Note: test concentration not given here. The conditions noted are these: higher = more signal.
Test [12] can be described thus: compound effects on differentiated 3T3-L1 adipocyte viability – cell-based, 3T3-L1 adipocytes, calcein-AM fluorescence, 48 h, basal, profiling panel (AID 1163). Note: test concentration not given here. The conditions noted are these: 3T3-L1 adipocytes viability, higher = more signal.
The nature of test [13]: compound effects on hepatocellular carcinoma cell viability – HepG2, calcein-AM fluorescence, 48 h, basal, profiling panel (AID 1164). Note: test concentration not given here. The conditions noted are these: higher = more signal.
Test [14] is described as follows: compound effects on multiple myeloma cell viability – MM1S, calcein-AM fluorescence, 48 h, basal, profiling panel (AID 1165). Note: test concentration not given here. The conditions noted are these: higher = more signal.
Test [15] in a line: calcein-AM signal in unstimulated myeloma cells – cell-based, calcein-AM fluorescence, 48 h, PK04 Diversity Set, profiling panel (AID 1166).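 Note: cells grown under basal conditions without added stimulus; test concentration not given here.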 The conditions noted are these: RPMI8226 myeloma viability, higher = more signal.
Test [16] in a line: JC-1 mitochondrial signal, unstimulated HepG2 cells – cell-based, JC-1 fluorescence, 24 h, 100 nL compound, profiling panel (AID 1167). Note: test concentration not given here. The conditions noted are these: HepG2 mitochondrial potential, higher = more signal.
Test [17] in a line: JC-1 mitochondrial signal, unstimulated adipocytes – cell-based, JC-1 fluorescence, 3T3-L1 adipocytes, 24 h, 100 nL compound, profiling panel (AID 1168). Note: test concentration not given here. The conditions noted are these: JC-1 mitochondrial fluorescence, higher = more signal, called active from +8 up or from −8 down.
Test [18] can be described thus: JC-1 mitochondrial signal, unstimulated myeloma cells – cell-based, JC-1 fluorescence, RPMI8226, 24 h, 100 nL compound, profiling panel (AID 1169). Note: test concentration not given here. The conditions noted are these: JC-1 mitochondrial potential fluorescence, higher = more signal.
The nature of test [19]: JC-1 mitochondrial signal, unstimulated MM1S myeloma – cell-based, JC-1 fluorescence, 24 h, 100 nL compound, profiling panel (AID 1170). Note: test concentration not given here. The conditions noted are these: MM1S mitochondrial potential, higher = more signal.
A short description of test [20]: resazurin metabolic signal in A549 cells – cell-based, resazurin fluorescence, 24 h, PK04 Diversity Set, profiling panel (AID 1171). Note: test concentration not given here. The conditions noted are these: A549 viability, higher = more signal, called active from +8 up or from −8 down. In general terms: Alamar Blue is a resazurin reagent that responds to reducing activity.

Each structure is given as a SMILES string. Calls of active or inactive are those of the source.

NADPH oxidase 5 (Homo sapiens), sequence (Q96PH1 whole entry, looked up): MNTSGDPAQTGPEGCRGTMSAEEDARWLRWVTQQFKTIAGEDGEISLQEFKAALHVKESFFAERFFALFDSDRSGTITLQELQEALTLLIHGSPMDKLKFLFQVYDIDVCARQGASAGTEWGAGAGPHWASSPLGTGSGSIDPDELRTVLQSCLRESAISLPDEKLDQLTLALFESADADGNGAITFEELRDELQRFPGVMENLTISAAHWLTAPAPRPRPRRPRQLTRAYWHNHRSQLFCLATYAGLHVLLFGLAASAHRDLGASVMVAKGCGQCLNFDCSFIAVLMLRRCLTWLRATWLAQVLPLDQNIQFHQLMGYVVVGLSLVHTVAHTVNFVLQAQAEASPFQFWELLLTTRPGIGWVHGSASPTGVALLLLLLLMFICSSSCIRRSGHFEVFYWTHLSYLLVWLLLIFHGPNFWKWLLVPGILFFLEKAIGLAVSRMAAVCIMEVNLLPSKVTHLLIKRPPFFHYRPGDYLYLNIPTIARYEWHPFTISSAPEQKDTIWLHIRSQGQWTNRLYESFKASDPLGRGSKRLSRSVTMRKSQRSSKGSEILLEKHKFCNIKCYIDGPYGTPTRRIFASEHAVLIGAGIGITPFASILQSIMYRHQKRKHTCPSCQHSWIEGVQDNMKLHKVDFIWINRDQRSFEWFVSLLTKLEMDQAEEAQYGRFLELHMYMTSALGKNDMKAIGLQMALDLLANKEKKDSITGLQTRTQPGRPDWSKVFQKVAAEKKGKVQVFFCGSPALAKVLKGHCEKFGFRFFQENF
NADPH oxidase 2 (Homo sapiens), sequence (P04839 whole entry, looked up): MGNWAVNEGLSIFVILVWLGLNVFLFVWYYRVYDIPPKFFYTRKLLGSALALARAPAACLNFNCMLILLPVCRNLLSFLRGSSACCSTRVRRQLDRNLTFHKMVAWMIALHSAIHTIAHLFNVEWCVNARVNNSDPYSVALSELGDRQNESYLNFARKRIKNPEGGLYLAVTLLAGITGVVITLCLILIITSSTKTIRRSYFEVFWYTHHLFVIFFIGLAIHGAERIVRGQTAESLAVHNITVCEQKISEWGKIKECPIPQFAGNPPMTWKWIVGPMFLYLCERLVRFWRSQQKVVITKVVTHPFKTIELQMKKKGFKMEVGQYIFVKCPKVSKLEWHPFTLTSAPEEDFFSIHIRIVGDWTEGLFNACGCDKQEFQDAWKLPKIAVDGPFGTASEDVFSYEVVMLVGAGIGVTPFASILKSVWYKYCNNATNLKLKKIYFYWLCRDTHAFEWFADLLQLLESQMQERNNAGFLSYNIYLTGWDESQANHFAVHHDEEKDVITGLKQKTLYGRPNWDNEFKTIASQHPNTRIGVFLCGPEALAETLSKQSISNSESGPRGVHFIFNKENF
NADPH oxidase 4 (Homo sapiens), sequence (Q9NPH5 whole entry, looked up): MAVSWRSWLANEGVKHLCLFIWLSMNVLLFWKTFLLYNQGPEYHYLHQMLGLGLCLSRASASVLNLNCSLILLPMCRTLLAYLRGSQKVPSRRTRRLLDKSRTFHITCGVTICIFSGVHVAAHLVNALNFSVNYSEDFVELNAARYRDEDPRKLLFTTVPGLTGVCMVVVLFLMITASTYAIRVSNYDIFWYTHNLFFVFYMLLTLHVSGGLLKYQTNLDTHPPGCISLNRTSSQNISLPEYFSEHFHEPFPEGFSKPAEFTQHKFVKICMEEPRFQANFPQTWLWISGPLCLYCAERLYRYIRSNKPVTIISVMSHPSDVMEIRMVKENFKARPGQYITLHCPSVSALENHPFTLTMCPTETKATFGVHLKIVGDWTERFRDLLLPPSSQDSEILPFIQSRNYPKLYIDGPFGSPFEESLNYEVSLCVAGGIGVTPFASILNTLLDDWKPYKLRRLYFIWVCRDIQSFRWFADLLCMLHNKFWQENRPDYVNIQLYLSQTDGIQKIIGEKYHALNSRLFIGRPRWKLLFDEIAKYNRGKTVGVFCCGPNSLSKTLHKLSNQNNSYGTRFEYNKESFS

`CCC[C@@H]1C=C(C(=O)OCC)[C@H](c2ccccc2)N1S(=O)(=O)c1ccc(C)cc1`: the z-score in test [1] was -0.843 (inactive); in test [3], -0.0086 (inactive); in [4], 0.979 (inactive); in test [5] it was -0.628 (inactive); in [6] it was 0.0962 (inactive); in test [7], -0.788. In addition, the z-score is -0.671 (inactive) in test [8]; -0.646 (inactive) in test [9]; -0.135 in test [10]; -1.78 in test [11]; -0.937 in test [12]; -2.37 in test [13]. Moreover, the z-score in test [14] was -1.19; in test [15] it was -2.96; in [16] it was 3.86; in test [17] it was 0.437 (inactive); in [18], -0.756; in [19], -0.65. Besides, the z-score in [20] was 1.8 (inactive). This molecule also returned a composite z-score in test [2] of 0.316.

Turning to `COC(=O)[C@H](Cc1ccc(O)cc1)N1CC2=CCCC=C[C@@H]2[C@H]1[C@H](O)Cc1ccccc1`, the z-score in test [1] is 1.42 (inactive); in test [3], 3.23 (inactive); in test [4] it was -1.53 (inactive); in test [5], -0.241 (inactive); in test [6] it was -2.05 (inactive); in [7] it was 0.814. For the same molecule, the z-score in [8] was 0.63 (inactive); in test [9] it was -3.8 (inactive); in test [10] it was -2.8; in test [11], 0.852; in test [12], 0.308; in test [13] it was -0.231. Also, the z-score in [14] is -3.12; in test [15] it was -0.833; in [16], -1.68; in test [17], -0.501 (inactive); in [18], -0.521; in test [19] it was -1.58. Further, the z-score in test [20] was 0.481 (inactive). In test [2], this molecule gave a composite z-score of -0.149.

As for `COCCOC(=O)N1C(=O)[C@@]2(c3cc(C#CC4(O)CCCCCC4)ccc31)[C@H](C(=O)NC[C@H](O)c1ccccc1)[C@H]1C(=O)O[C@H](c3ccccc3)[C@H](c3ccccc3)N1[C@@H]2c1ccc(O)cc1`, the z-score in [1] was 0.664 (inactive); in test [3] it was 0.954 (inactive); in test [4] it was 1.01 (inactive); in [5] it was 0.0635 (inactive); in test [6], 1.05 (inactive); in test [7] it was 0.632. For the same molecule, the z-score in test [8] was 1.39 (inactive); in [9], 1.02 (inactive); in test [10], 1.61; in [11], 0.188; in test [12], -0.111; in test [13] it was 0.814. Moreover, the z-score in test [14] is -1.75; in test [15], -2.8; in test [16] it was -1.19; in [17], -0.11 (inactive); in [18] it was -0.643; in test [19] it was -0.113. Further, the z-score in test [20] is 1.63 (inactive). In test [2], this molecule registered a composite z-score of 0.501.

As to `COCCOC(=O)N1C(=O)[C@@]2(c3cc(C#CCCO)ccc31)[C@H](C(=O)N1CCN(c3ncccn3)CC1)[C@H]1C(=O)O[C@H](c3ccccc3)[C@H](c3ccccc3)N1[C@@H]2c1ccc(O)cc1`, the z-score was 1.35 (inactive) in test [1]; 1.78 (inactive) in test [3]; 0.133 (inactive) in [4]; 1.21 (inactive) in test [5]; 0.684 (inactive) in test [6]; 0.188 in [7]. The z-score is 1.69 (inactive) in test [8]; 1.21 (inactive) in [9]; 1.29 in test [10]; 1.61 in test [11]; 0.222 in test [12]; 1.54 in test [13]. The z-score was 0.14 in test [14]; 0.0881 in test [15]; -0.141 in [16]; 0.339 (inactive) in [17]; -0.614 in test [18]; -1.07 in test [19]. The z-score in test [20] is 0.249 (inactive). In test [2], this molecule showed a composite z-score of -0.36.

Source of the values: PubChem BioAssay.
